Measurements: PubChem BioAssay (Tox21)
Records with an inconclusive call do not appear. Activity calls are given as the source filed them. Unless noted, calls follow the shape of the dose curve; as a rule, active = well fitted curve in the direction sought with a large enough effect in the repeat runs; inconclusive = weak or mixed curves; inactive = no such curve, though single readings can be large; an effect the other way counts as inactive or inconclusive.

Key:
[1] = qHTS assay to identify aromatase inhibitors - cell viability counter screen (AID 743084);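 also: cells stimulated with testosterone during compound exposure; nearly all actives have a fitted effect of over 55% in size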
[2] = qHTS assay to identify small molecule that activate the aryl hydrocarbon receptor (AhR) signaling pathway - cell viability counter screen (AID 743086);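 also: HepG2 liver cells carrying the AhR DRE luciferase reporter; series mostly up to about 70 µM; nearly all actives have a fitted effect of over 45% in size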
Outline: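 HepG2-AhR-luc (HG2L7.5c1) cells, 4000/well, were preincubated 5 h at 37C, exposed to compound in qHTS format for 24 hr at 37C, then given CellTiter-Fluor for 30 min; viability was read as fluorescence in the reporter wells.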

[3] = target: Peroxisome proliferator-activated receptor gamma (Homo sapiens) (UniProt P37231); assay: qHTS assay to identify small molecule agonists of the peroxisome proliferator-activated receptor gamma (PPARg) signaling pathway (AID 743094; active = well fitted activation curve with a large enough effect in the signal ratio in the repeat runs, not every such curve was filed as active; the % refers to the signal ratio)
Outline: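 Reporter activation was scored by fluorescence of cleaved LiveBLAzer B/G substrate (1 h, room temperature) in PPARg-bla HEK293H cells previously treated 17 h at 37C with DMSO-dissolved compounds.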

[4] = target: Peroxisome proliferator-activated receptor gamma (Homo sapiens) (UniProt P37231); assay: qHTS assay to identify small molecule antagonists of the peroxisome proliferator-activated receptor gamma (PPARg) signaling pathway (AID 743191; calls by dose curve; also: series mostly up to about 63 µM; nearly all actives have a fitted effect of over 30% in size)
Outline: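 GeneBLAzer PPARg UAS-bla HEK293H cells carrying a UAS-driven beta-lactamase reporter were plated at 3000 cells/well, preincubated 5 h at 37C, then given compound for 17 h at 37C; LiveBLAzer B/G FRET substrate was read after 1 h at room temperature.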

[5] = qHTS assay to identify small molecule antagonists of the peroxisome proliferator-activated receptor gamma (PPARg) signaling pathway - cell viability counter screen (AID 743194); also: nearly all actives have a fitted effect of over 55% in size
Outline: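 PPARg-UAS-bla HEK293H cells were plated, rested 5 h at 37 C, then treated with compounds plus rosiglitazone (50 nM final) for 17 h at 37 C; viability was then read by CellTiter-Glo luminescence after 30 min at room temperature.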

[6] = qHTS assay for small molecule agonists of the antioxidant response element (ARE) signaling pathway (AID 743202; active = well fitted activation curve with a large enough effect in the signal ratio in the repeat runs, not every such curve was filed as active; the % refers to the signal ratio)
Outline: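 Steps: seed ARE-bla HepG2 cells (2,000/well); incubate 5 h at 37 C; add compounds by pin tool; incubate 16 h at 37 C; add FRET substrate; read fluorescence after 2 h at RT.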

[7] = qHTS assay for small molecule agonists of the antioxidant response element (ARE) signaling pathway - cell viability counter screen (AID 743203; calls by dose curve; also: nearly all actives have a fitted effect of over 55% in size)
Outline: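 Viability counter screen: stably transfected ARE-bla HepG2 line, 16 hrs compound exposure at 37C/5% CO2, ATP-based CellTiter-Glo luminescence measured in the reporter wells.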

[8] = qHTS assay for small molecule activators of the heat shock response signaling pathway - cell viability counter screen (AID 743209); also: nearly all actives have a fitted effect of over 50% in size
Outline: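 Viability of HSE-bla HeLa cells is measured with CellTiter-Glo in the wells already used for the reporter read. Compound exposure lasts 5 h at 37 C, and luminescence is read after 30 min at room temperature.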

[9] = qHTS assay for small molecule activators of the heat shock response signaling pathway (AID 743210; active = well fitted activation curve with a large enough effect in the signal ratio in the repeat runs, with a control signal flat, not every such curve was filed as active; the % refers to the signal ratio;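 also: HeLa cells with beta-lactamase reporter driven by heat shock elements; series mostly up to about 63 µM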)
Outline: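 Activation of heat shock element-controlled beta-lactamase expression is measured in HeLa cells by LiveBLAzer FRET fluorescence, with compound exposure lasting 5 h at 37 C and substrate loading 2.5 h at room temperature.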

[10] = target: Peroxisome proliferator-activated receptor delta (Homo sapiens) (UniProt Q03181); assay: qHTS assay to identify small molecule agonists of the peroxisome proliferator-activated receptor delta (PPARd) signaling pathway (AID 743212; calls by dose curve)
Outline: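 Cells expressing a UAS-driven beta-lactamase reporter (PPARd-bla HEK293H) were given test compounds after a 5 h settle and kept at 37 C. Reporter activity was then measured as FRET fluorescence using LiveBLAzer B/G substrate.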

[11] = qHTS assay to identify small molecule antagonists of the peroxisome proliferator-activated receptor delta (PPARd) signaling pathway - cell viability counter screen (AID 743213); also: nearly all actives have a fitted effect of over 50% in size
Outline: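 HEK293H cells with the PPARd UAS-bla reporter, co-treated 17 h at 37 C with compounds and L165041 (300 nM final), were lysed with CellTiter-Glo. Luminescence indicated viable cell content.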

[12] = target: Peroxisome proliferator-activated receptor delta (Homo sapiens) (UniProt Q03181); assay: qHTS assay to identify small molecule antagonists of the peroxisome proliferator-activated receptor delta (PPARd) signaling pathway (AID 743215; active = well fitted inhibition curve with a large enough effect in the signal ratio in the repeat runs, not every such curve was filed as active; the % refers to the signal ratio;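 also: cells stimulated with agonist L165041 at 300 nM final during compound exposure; series mostly up to about 62 µM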)
Outline: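 Plated HEK293H PPARd-bla cells rested 5 h at 37 C and 5% CO2. Compound, then agonist L165041 at 300 nM final, was added; 17 h at 37 C followed. Substrate loading, 2 h room temperature, fluorescence measured.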

[13] = target: Bile acid receptor (Homo sapiens) (UniProt Q96RI1); assay: qHTS assay to identify small molecule antagonists of the farnesoid-X-receptor (FXR) signaling pathway (AID 743217; active = well fitted inhibition curve with a large enough effect in the signal ratio in the repeat runs, not every such curve was filed as active; the % refers to the signal ratio)
Outline: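 Screen of the Tox21 10K library in quantitative HTS format using FXR-UAS-bla HEK 293T reporter cells. Agonist chenodeoxycholic acid, 50 uM final, added with compounds; 16 h incubation at 37 °C; beta-lactamase FRET fluorescence measured.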

[14] = target: Bile acid receptor (Homo sapiens) (UniProt Q96RI1); assay: qHTS assay to identify small molecule agonists of the farnesoid-X-receptor (FXR) signaling pathway (AID 743220; active = well fitted activation curve with a large enough effect in the signal ratio in the repeat runs, not every such curve was filed as active; the % refers to the signal ratio)
Outline: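 FXR-UAS-bla HEK 293T cells carrying a UAS-driven beta-lactamase reporter were plated for 5 h at 37C/5% CO2, then exposed to DMSO-dissolved Tox21 10K compounds for 16 h at 37C. A LiveBLAzer B/G FRET substrate was loaded for 2 h at room temperature before fluorescence reading.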

[15] = qHTS assay to identify small molecule antagonists of the farnesoid-X-receptor (FXR) signaling pathway - cell viability counter screen (AID 743221; active = well fitted cell-killing curve with a large enough effect in the repeat runs, not every such curve was filed as active; also: nearly all actives have a fitted effect of over 50% in size)
Outline: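 After a 5 h settling period, FXR-bla HEK 293T cells receive compound and chenodeoxycholic acid (50 uM final) and incubate 16 h at 37 C; CellTiter-Glo luminescence, read after 30 min at room temperature, reports cell viability.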

[16] = target: Vitamin D3 receptor (Homo sapiens) (UniProt P11473); assay: qHTS assay to identify small molecule agonists of the vitamin D receptor (VDR) signaling pathway (AID 743222; calls by dose curve)
Outline: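 Fluorescence from cleaved LiveBLAzer B/G FRET substrate served as readout. VDR-bla cells had been treated 16 h at 37C with test compounds in DMSO, following a 4 h settling period, and substrate was loaded for 2 h at RT.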

[17] = target: Aryl hydrocarbon receptor (Homo sapiens) (UniProt P35869); assay: qHTS assay to identify small molecule that activate the aryl hydrocarbon receptor (AhR) signaling pathway (AID 743085);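 also: HG2L7.5c1 human HepG2 liver cells with stably integrated DRE-driven firefly reporter; series mostly up to about 70 µM; nearly all actives have a fitted effect of over 15% in size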
Outline: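 AhR agonist activity is inferred from enhanced light output of a DRE-controlled firefly luciferase reporter in HepG2 cells, measured with ONE-Glo following 24 h treatment at 37C.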

[18] = qHTS assay to identify small molecule agonists of the peroxisome proliferator-activated receptor delta (PPARd) signaling pathway - cell viability counter screen (AID 743211); also: nearly all actives have a fitted effect of over 55% in size
Outline: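 qHTS cell viability: PPARd-bla HEK293H; 17 h cpd, 37C; CellTiter-Glo, luminescence at 30 min RT.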

[19] = qHTS assay to identify small molecule agonists of the farnesoid-X-receptor (FXR) signaling pathway - cell viability counter screen (AID 743218); also: nearly all actives have a fitted effect of over 45% in size
Outline: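 Viability of FXR-bla HEK 293T cells is measured by ATP-based CellTiter-Glo luminescence following 16 h compound treatment at 37 C and a prior 2 h room-temperature beta-lactamase substrate step.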

[20] = target: Vitamin D3 receptor (Homo sapiens) (UniProt P11473); assay: qHTS assay to identify small molecule antagonists of the vitamin D receptor (VDR) signaling pathway (AID 743223; active = well fitted inhibition curve with a large enough effect in the signal ratio in the repeat runs, not every such curve was filed as active; the % refers to the signal ratio)
Outline: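 Reporter line VDR-bla; stimulus 1alpha,25-(OH)2 vitamin D3, 3 nM final; compound co-addition, 16 h 37C/5% CO2; LiveBLAzer B/G substrate 2 h RT; fluorescence intensity.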
% is scaled to controls: 0 for no effect and ±100 for the full control effect.

Bile acid receptor (Homo sapiens), sequence (Q96RI1 whole entry, looked up): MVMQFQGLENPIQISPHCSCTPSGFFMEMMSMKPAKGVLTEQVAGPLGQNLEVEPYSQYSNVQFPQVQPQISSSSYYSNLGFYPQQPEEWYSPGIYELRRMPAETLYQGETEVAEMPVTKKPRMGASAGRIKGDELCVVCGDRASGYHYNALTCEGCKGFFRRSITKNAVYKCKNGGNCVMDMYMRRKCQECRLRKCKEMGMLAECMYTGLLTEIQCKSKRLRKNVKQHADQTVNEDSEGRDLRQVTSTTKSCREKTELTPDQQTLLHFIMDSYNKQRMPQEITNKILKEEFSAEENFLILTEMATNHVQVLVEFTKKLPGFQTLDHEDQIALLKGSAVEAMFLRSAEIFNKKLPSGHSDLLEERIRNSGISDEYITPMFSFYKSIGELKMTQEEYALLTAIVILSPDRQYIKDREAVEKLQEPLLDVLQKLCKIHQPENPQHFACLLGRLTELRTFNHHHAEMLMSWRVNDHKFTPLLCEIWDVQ
Vitamin D3 receptor (Homo sapiens), sequence (P11473 whole entry, looked up): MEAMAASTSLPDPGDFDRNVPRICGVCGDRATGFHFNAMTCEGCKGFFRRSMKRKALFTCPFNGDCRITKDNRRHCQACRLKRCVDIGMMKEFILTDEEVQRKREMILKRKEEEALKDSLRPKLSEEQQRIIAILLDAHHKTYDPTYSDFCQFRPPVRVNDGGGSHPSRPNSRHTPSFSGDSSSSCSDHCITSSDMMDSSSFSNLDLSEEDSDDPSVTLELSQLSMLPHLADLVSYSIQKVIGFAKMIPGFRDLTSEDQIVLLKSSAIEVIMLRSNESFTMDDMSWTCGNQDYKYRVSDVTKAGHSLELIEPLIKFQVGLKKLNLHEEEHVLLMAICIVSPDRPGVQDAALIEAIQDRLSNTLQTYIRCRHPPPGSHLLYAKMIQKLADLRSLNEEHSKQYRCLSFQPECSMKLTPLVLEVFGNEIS
Peroxisome proliferator-activated receptor delta (Homo sapiens), sequence (Q03181 whole entry, looked up): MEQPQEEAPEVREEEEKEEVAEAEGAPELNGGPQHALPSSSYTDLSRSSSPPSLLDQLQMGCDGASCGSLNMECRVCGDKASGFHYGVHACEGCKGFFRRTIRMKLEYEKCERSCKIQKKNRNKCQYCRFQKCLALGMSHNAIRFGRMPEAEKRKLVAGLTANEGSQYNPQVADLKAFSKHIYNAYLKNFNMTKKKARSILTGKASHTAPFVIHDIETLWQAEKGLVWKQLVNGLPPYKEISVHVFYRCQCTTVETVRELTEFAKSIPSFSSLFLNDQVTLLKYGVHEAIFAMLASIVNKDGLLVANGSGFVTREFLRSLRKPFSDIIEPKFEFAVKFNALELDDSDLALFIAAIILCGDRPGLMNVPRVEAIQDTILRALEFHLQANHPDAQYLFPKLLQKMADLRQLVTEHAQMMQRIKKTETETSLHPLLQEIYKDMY
Peroxisome proliferator-activated receptor gamma (Homo sapiens), sequence (P37231 whole entry, looked up): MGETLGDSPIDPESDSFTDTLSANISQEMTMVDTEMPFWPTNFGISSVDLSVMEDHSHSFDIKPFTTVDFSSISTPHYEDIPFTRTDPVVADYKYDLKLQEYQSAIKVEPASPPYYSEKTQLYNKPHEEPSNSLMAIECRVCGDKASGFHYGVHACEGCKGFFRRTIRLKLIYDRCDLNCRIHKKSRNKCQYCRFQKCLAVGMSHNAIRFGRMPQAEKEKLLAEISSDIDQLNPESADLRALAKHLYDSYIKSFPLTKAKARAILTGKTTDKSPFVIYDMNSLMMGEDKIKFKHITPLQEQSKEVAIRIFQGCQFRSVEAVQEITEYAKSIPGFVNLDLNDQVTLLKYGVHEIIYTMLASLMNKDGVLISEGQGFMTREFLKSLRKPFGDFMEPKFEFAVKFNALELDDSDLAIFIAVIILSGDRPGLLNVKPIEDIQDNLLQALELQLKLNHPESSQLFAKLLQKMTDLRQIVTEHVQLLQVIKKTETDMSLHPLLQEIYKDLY
Aryl hydrocarbon receptor (Homo sapiens), sequence (P35869 whole entry, looked up): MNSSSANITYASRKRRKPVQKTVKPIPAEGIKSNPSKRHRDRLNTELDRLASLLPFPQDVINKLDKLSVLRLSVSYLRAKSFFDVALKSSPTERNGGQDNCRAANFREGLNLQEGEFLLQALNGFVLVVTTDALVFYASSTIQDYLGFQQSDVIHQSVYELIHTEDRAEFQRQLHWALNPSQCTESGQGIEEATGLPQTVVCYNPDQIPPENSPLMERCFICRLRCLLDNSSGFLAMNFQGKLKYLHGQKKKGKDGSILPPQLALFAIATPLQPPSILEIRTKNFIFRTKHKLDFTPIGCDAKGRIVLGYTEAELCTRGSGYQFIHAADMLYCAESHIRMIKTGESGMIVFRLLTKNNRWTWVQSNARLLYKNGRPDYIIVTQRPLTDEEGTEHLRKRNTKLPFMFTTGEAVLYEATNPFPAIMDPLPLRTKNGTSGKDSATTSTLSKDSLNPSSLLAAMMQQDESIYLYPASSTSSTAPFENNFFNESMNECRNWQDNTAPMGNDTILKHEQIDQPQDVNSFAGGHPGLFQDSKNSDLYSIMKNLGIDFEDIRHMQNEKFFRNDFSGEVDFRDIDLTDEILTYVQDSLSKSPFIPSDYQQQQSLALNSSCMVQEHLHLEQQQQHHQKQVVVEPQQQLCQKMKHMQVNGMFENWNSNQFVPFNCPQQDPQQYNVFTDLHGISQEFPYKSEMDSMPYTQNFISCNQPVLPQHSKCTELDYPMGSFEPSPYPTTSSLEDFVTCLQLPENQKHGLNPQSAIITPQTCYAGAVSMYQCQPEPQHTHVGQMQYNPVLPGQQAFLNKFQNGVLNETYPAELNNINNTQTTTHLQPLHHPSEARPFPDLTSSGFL

CC1CCC(=O)C1=O (centres undefined)
inactive: Potency [1] | Potency [2] | Potency [3] | Potency [4] | Potency [5] | Potency [6] | Potency [7] | Potency [8] | Potency [9] | Potency [10] | Potency [11] | Potency [12] | Potency [13] | Potency [14] | Potency [15] | Potency [16]

Cc1cccc(Nc2ccccc2)c1
inactive: Potency [1] | Potency [17] | Potency [2] | Potency [6] | Potency [7] | Potency [8] | Potency [9] | Potency [18] | Potency [11] | Potency [13] | Potency [19] | Potency [14] | Potency [16] | outcome [20]

CCN(CC)CCNC(=O)c1cc(Br)c(N)cc1OC
inactive: Potency [1] | Potency [2] | Potency [3] | Potency [4] | Potency [5] | Potency [6] | Potency [7] | Potency [8] | Potency [9] | Potency [18] | Potency [10] | Potency [19] | Potency [15] | Potency [16]

CN(C)CCN(Cc1ccc(Cl)cc1)c1ccccn1
inactive: Potency [1] | Potency [17] | Potency [3] | Potency [5] | Potency [6] | Potency [7] | Potency [8] | Potency [9] | Potency [10] | Potency [12] | Potency [13] | Potency [14] | Potency [15] | Potency [16]

CCCCC(=O)OCC(=O)[C@H]1[C@H](C)C[C@H]2[C@@H]3C[C@H](F)C4=CC(=O)C=C[C@]4(C)[C@@]3(F)[C@@H](O)C[C@@]21C
inactive: Potency [1] | Potency [17] | Potency [3] | Potency [5] | Potency [6] | Potency [7] | Potency [8] | Potency [18] | Potency [11] | Potency [19] | Potency [15] | Potency [16] | outcome [20]

CCCCc1ncc(/C=C(\Cc2cccs2)C(=O)O)n1Cc1ccc(C(=O)O)cc1
inactive: Potency [1] | Potency [17] | Potency [2] | Potency [5] | Potency [8] | Potency [18] | Potency [11] | Potency [19] | Potency [15] | outcome [20]

O=C(O)CNCC(=O)O
inactive: activity change, negative = cytotoxicity [1] -0.604% [at 8.47 µM] | viability change, negative = cytotoxic [2] -0.209% [at 8.47 µM] | activation [3] 0.605% [at 7.08 µM] | ratio activity, negative = inhibition [4] 11.9% [at 5.95 µM] | activity change, negative = cytotoxicity [5] 0.536% [at 5.95 µM] | activation [6] -1.79% [at 8.36 µM] | viability change, negative = cytotoxic [7] 1.43% [at 8.36 µM] | activity change, negative = cytotoxicity [8] 4.62% [at 5.95 µM] | activation [9] -0.342% [at 5.95 µM] | activity change, negative = cytotoxicity [18] -8.65% [at 5.95 µM] | activation [10] 11.6% [at 5.95 µM] | viability change, negative = cytotoxic [11] -5.77% [at 6.26 µM] | ratio activity, negative = inhibition [12] -0.396% [at 6.26 µM] | activity change, negative = inhibition [13] -18.1% [at 5.95 µM] | viability change, negative = cytotoxic [19] -1.74% [at 5.95 µM] | activation [14] 1.91% [at 5.95 µM] | activity change, negative = cytotoxicity [15] -4.51% [at 5.95 µM] | activation [16] 4.1% [at 6.01 µM]

O=C1OC(=O)C2C3C=CC(C3)C12 (centres undefined)
inactive: Potency [1] | Potency [17] | Potency [3] | Potency [5] | Potency [7] | Potency [8] | Potency [9] | Potency [18] | Potency [10] | Potency [11] | Potency [12] | Potency [19] | Potency [15] | Potency [16] | outcome [20]
